From PubChem BioAssay
Hits are enriched below; roughly 0.49% of the tested compounds scored in any of these assays.
EPAC2 antagonist: blocks human EPAC2 exchange factor; 360,000 compounds, 0.18% hits; Potency, µM (top dose mostly 114 µM), most hits filed as inhibitors; Q8WZA2; EPAC2 GEF exchange of Rap1B-BODIPY-GDP, fluorescence; note: nearly all actives have a fitted effect of over 45% in size
EPAC1 antag: blocks human EPAC1 exchange factor; EPAC1 GEF assay, Rap1b-BODIPY-GDP exchange fluorescence; Potency, µM (highest dose often 115 µM), hits mostly inhibitors; 360,000 compounds, 0.14% hits; AID 720709; note: nearly all actives have a fitted effect of over 50% in size
USP1-UAF1 inh: blocks the human USP1/UAF1 deubiquitinase complex; recombinant USP1/UAF1, Ub-Rhodamine cleavage fluorescence; Potency, µM (doses to about 57.1 µM), most hits filed as inhibitors; 390,000 compounds, 0.23% hits; AID 743255; note: nearly all actives have a fitted effect of over 60% in size
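USP1/UAF1 complex at 1 nM was preincubated with compound for 15 min at room temperature, then Ub-Rho substrate (150nM final) was added. Fluorescence (480/540 nm) was read kinetically, 6 reads every 60 seconds.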
EPAC1 ag: activates human EPAC1 exchange factor; O95398; EPAC1 agonist qHTS, biochemical assay; response scale: 100% = response to 6.5 mM cAMP; Potency, µM (doses to about 154 µM), actives largely listed as activators; 360,000 compounds, 0.073% hits; AID 720707; note: nearly all actives have a fitted effect of over 60% in size
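Read-out is the fluorescence drop as BODIPY-GDP leaves Rap1B (480 nm excitation, 540 nm emission), recorded every 5 minutes over 30 minutes. Reactions held 100 nM EPAC1, 250 nM Rap1B–BODIPY-GDP and 50 uM GDP, with 6.5 mM cAMP setting full activation.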
EPAC2 agonist: activates human EPAC2 exchange factor; Potency, µM (series often up to 154 µM), hits mostly activators; EPAC2 activation, biochemical qHTS; response scale: 100% = 6.5 mM cAMP response; 360,000 compounds, 0.079% hits; Q8WZA2; note: nearly all actives have a fitted effect of over 50% in size
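qHTS, titration series. 100 nM EPAC2 / 250 nM Rap1B-BODIPY-GDP / 50 uM GDP; RT; ex 480/em 540 nm, 5-min reads to 30 min. Norm. to 6.5 mM cAMP = activation.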
Numbers stand for hits; – = inactive; ? = inconclusive; · = no result shown. Calls come from the whole dose curve; as a rule, active = well fitted curve in the direction sought with a large enough effect; inconclusive = small, poorly fitted or top-dose-only effect, or another doubt; inactive = no such curve, though single readings can be large; an effect the other way counts as inactive or inconclusive.

SMILES	EPAC2 antagonist	EPAC1 antag	USP1-UAF1 inh	EPAC1 ag	EPAC2 agonist
O=C1NC(=O)N(Cc2ccco2)C(=O)/C1=C\c1cccn1CCOc1ccc(Cl)cc1	–	50µM	–	–	–
O=c1c2ccccc2nc(/C=C/c2ccccc2O)n1-c1ccc(Br)cc1	·	·	–	·	·
CCN1C(=O)NC(=O)/C(=C/c2cc(C)n(-c3sc(C)c(C)c3C#N)c2C)C1=O	–	–	–	–	–
O=C1NC(=O)N(Cc2ccc(F)cc2)C(=O)/C1=C\c1ccc([N+](=O)[O-])s1	–	20µM	28µM	–	–
CN1C(=O)/C(=C/c2cccn2-c2ccc3ccccc3c2)C(=O)NC1=S	–	32µM	–	–	–
COc1cccc(NP(=O)(Oc2ccc(Cl)cc2)Oc2ccc(Cl)cc2)c1	–	–	–	–	–
Cc1cc(C)cc(N2C(=O)NC(=O)/C(=C\c3cccn3-c3ccccc3)C2=O)c1	–	–	–	–	–
Cc1ccc(N2C(=O)NC(=O)/C(=C\c3cc(C)n(-c4sc5c(c4C#N)CCCC5)c3C)C2=O)cc1	?	18µM	28µM	–	–
CC1CCCN(c2ccc(C(=O)N3CCC4(CC3)OCCO4)cc2[N+](=O)[O-])C1 (centres undefined)	–	–	–	–	–
COc1cccc(N2C(=O)NC(=O)/C(=C/c3ccc([N+](=O)[O-])s3)C2=O)c1	–	?	?	–	–
O=C1NC(=O)N(Cc2ccc(F)cc2)C(=O)/C1=C\c1ccc(N2CCCC2)cc1	–	–	–	–	–
O=[N+]([O-])c1cccc(NP(=O)(Oc2ccccc2)Oc2ccccc2)c1	25µM	–	–	–	–
CCOc1cc(-c2c(C#N)c(=O)[nH]c3c2c(C)nn3-c2ccc(F)cc2)ccc1O	–	?	–	–	–
COc1ccc(CN2C(=O)NC(=O)/C(=C/c3ccc([N+](=O)[O-])s3)C2=O)cc1	–	40µM	35µM	–	–
Cc1[nH]n(-c2ccccc2)c(=O)c1C(c1cccc([N+](=O)[O-])c1O)c1c(C)[nH]n(-c2ccccc2)c1=O	–	56µM	–	–	–
CCCOP(=O)(c1ccc(N(C)C)cc1)C(O)c1ccc(Cl)cc1Cl (centres undefined)	?	–	–	–	–
O=C1NC(=S)N(c2ccccc2)C(=O)/C1=C/c1ccco1	–	20µM	?	–	–
COc1ccc(CN2C(=O)NC(=O)/C(=C\c3ccco3)C2=O)cc1	–	50µM	?	–	–
CCOC(=O)C1CCCN(c2ccc([N+](=O)[O-])c3nonc23)C1 (centres undefined)	–	–	25µM	89µM	100µM
O=C1NCCOC(=O)[C@@H](Cc2ccc(F)cc2)CC/C=C/C[C@H]1CC(=O)N(CCO)Cc1ccccc1	–	–	–	–	–
C=CC[C@@H](CC(=O)N(CCO)Cc1ccccc1)C(=O)NC[C@@H](OC(=O)[C@@H](CC=C)CC(=O)OC(C)(C)C)c1ccccc1	–	–	–	–	–
CCOc1cccc(N2C(=O)/C(=C/c3ccco3)C(=O)NC2=S)c1	–	?	–	–	–
